Reference: PubChem BioAssay (NCATS)
Inconclusive results are not listed. Where a call stands in place of a potency, no number is given. The source made the active and inactive calls. Calls follow the shape of the dose curve; as a rule, active = well fitted inhibition curve with a large enough effect; inconclusive = small, poorly fitted or top-dose-only effect; inactive = flat fitted curve, though single readings scatter.

How the values were obtained:
Experiment in all cases: qHTS profiling for inhibitors of Plasmodium falciparum proliferation (AID 504749); also: nearly all actives have a fitted effect of over 60% in size
Settings in all cases: P. falciparum in erythrocytes, SYBR Green DNA, 72 h; series mostly up to 28.7 µM
CP203 = system: CP203
How it was run: (§1)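 P. falciparum-infected erythrocytes (0.3% parasitemia, 2.5% hematocrit) incubated with compound 72 h at 37 C, 5% CO2. Parasite DNA detected by SYBR Green after lysis, overnight at room temperature; normalised to 0.29 uM artemisinin and DMSO.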

CP211 = system: CP211
How it was run: as §1

CP215 = system: CP215
How it was run: as §1

CP217 = system: CP217
How it was run: as §1

CP237 = system: CP237
How it was run: as §1

CP238 = system: CP238
How it was run: as §1

CP247 = system: CP247
How it was run: as §1

CP250 = system: CP250
How it was run: as §1

CP252 = system: CP252
How it was run: as §1

CP256 = system: CP256
How it was run: as §1

CP260 = system: CP260
How it was run: as §1

CP262 = system: CP262
How it was run: as §1

CP265 = system: CP265
How it was run: as §1

CP266 = system: CP266
How it was run: as §1

CP268 = system: CP268
How it was run: as §1

CP269 = system: CP269
How it was run: as §1

CP286 = system: CP286
How it was run: as §1

CP291 = system: CP291
How it was run: as §1

CP297 = system: CP297
How it was run: as §1

CP305 = system: CP305
How it was run: as §1
Potency is read from the fitted curve at half-maximal effect.

| Structure (SMILES) | Potency (CP203) | Potency (CP211) | Potency (CP215) | Potency (CP217) | Potency (CP237) | Potency (CP238) | Potency (CP247) | Potency (CP250) | Potency (CP252) | Potency (CP256) | Potency (CP260) | Potency (CP262) | Potency (CP265) | outcome (CP266) | Potency (CP268) | Potency (CP269) | Potency (CP286) | Potency (CP291) | Potency (CP297) | Potency (CP305) |
| --- | --- | --- | --- | --- | --- | --- | --- | --- | --- | --- | --- | --- | --- | --- | --- | --- | --- | --- | --- | --- |
| CN1C(=O)NC(=O)C(C)(C2=CCCCC2)C1=O (configuration not stated) | inactive | inactive | inactive | inactive | inactive | inactive | inactive | inactive | inactive | inactive | inactive | inactive | inactive | inactive | inactive | inactive | inactive | inactive | inactive | inactive |
| NCCc1ccc(O)cc1 | inactive | inactive | inactive | inactive | inactive | inactive | inactive | inactive | inactive | inactive | inactive | inactive | inactive | inactive | inactive | inactive | inactive | inactive | inactive | inactive |
| CC(C)NC(C)C | inactive | inactive | inactive | inactive | inactive | inactive | inactive | inactive | inactive | inactive | inactive | inactive | inactive | inactive | inactive | inactive | inactive | inactive | inactive | inactive |
| COP(=S)(OC)Oc1ccc(S(=O)(=O)N(C)C)cc1 | inactive | inactive | inactive | inactive | inactive | inactive | inactive | inactive | inactive | inactive | inactive | inactive | inactive | inactive | inactive | inactive | inactive | inactive | inactive | inactive |
| C[C@]12CCC(=O)C=C1CC[C@@H]1[C@@H]2CC[C@]2(C)C(=O)CC[C@@H]12 | inactive | inactive | inactive | inactive | inactive | inactive | inactive | inactive | inactive | inactive | inactive | inactive | inactive | inactive | inactive | inactive | inactive | inactive | inactive | inactive |
| CCC(C)(C)c1ccc(O)cc1 | inactive | inactive | inactive | inactive | inactive | inactive | inactive | inactive | inactive | inactive | inactive | inactive | inactive | inactive | inactive | inactive | inactive | inactive | inactive | inactive |
| Cc1nnc2n1-c1ccc(Cl)cc1C(c1ccccc1)=NC2 | inactive | inactive | inactive | inactive | inactive | inactive | inactive | inactive | inactive | – | inactive | inactive | inactive | inactive | inactive | inactive | inactive | inactive | inactive | inactive |
| CCOP(=S)(OCC)Oc1ccc2c(C)c(Cl)c(=O)oc2c1 | – | – | – | – | – | – | inactive | – | – | – | – | inactive | – | – | – | – | 10 µM (active) | – | – | – |
| COP(=S)(OC)SCN1C(=O)c2ccccc2C1=O | inactive | inactive | inactive | inactive | inactive | inactive | – | inactive | inactive | inactive | inactive | inactive | inactive | – | inactive | inactive | inactive | inactive | inactive | inactive |
| O=C(N/N=C/c1ccc([N+](=O)[O-])o1)c1cc([N+](=O)[O-])cc([N+](=O)[O-])c1O | – | – | – | 0.0028 µM (active) | – | 0.0708 µM (active) | 0.02 µM (active) | 0.1 µM (active) | – | 0.251 µM (active) | – | – | 2.24 µM (active) | – | – | – | – | – | – | – |
| O=C1Nc2ccc(Cl)cc2C(c2ccccc2)=NC1O (configuration not stated) | inactive | inactive | – | inactive | inactive | inactive | inactive | inactive | inactive | inactive | inactive | inactive | inactive | inactive | inactive | inactive | inactive | inactive | inactive | inactive |
| CN1CCC(O)(c2ccc(F)cc2)C(C(=O)c2ccc(F)cc2)C1 (configuration not stated) | inactive | inactive | inactive | inactive | inactive | inactive | inactive | inactive | inactive | inactive | – | inactive | inactive | inactive | inactive | inactive | inactive | inactive | inactive | inactive |
| CC(C)c1cccc(C(C)C)c1O | – | – | inactive | inactive | inactive | inactive | inactive | inactive | inactive | inactive | inactive | inactive | inactive | inactive | – | – | inactive | – | – | inactive |
| C[C@](O)(CS(=O)(=O)c1ccc(F)cc1)C(=O)Nc1ccc(C#N)c(C(F)(F)F)c1 | – | inactive | inactive | inactive | inactive | inactive | inactive | inactive | inactive | inactive | inactive | inactive | inactive | inactive | inactive | inactive | inactive | inactive | inactive | inactive |
| CC(C)(C)NCC(O)c1cc(Cl)c(N)c(C(F)(F)F)c1 (configuration not stated) | – | – | – | 11.2 µM (active) | 7.08 µM (active) | 8.91 µM (active) | 10 µM (active) | 10 µM (active) | 8.91 µM (active) | 11.2 µM (active) | 12.6 µM (active) | – | 8.91 µM (active) | inactive | – | – | – | – | 15.1 µM (active) | – |
| Clc1ccc(C(c2ccc(Cl)cc2)C(Cl)(Cl)Cl)cc1 | – | inactive | – | inactive | – | inactive | inactive | inactive | inactive | inactive | inactive | inactive | inactive | inactive | inactive | inactive | inactive | inactive | – | inactive |
| COC(=O)C(c1ccccc1)C1CCCCN1 (configuration not stated) | inactive | inactive | inactive | inactive | 12.6 µM (active) | inactive | inactive | inactive | inactive | inactive | inactive | – | inactive | inactive | inactive | inactive | inactive | – | inactive | inactive |
| COc1ccc2c(c1)C13CCCC[C@@H]1C(C2)N(C)CC3 (some centres not stated) | – | inactive | inactive | inactive | inactive | inactive | inactive | inactive | inactive | – | 11.2 µM (active) | inactive | – | inactive | – | – | inactive | – | inactive | inactive |
| C=C(C)[C@H]1CN[C@H](C(=O)O)[C@H]1CC(=O)O | inactive | inactive | – | inactive | inactive | inactive | inactive | inactive | inactive | inactive | inactive | inactive | inactive | – | – | inactive | inactive | inactive | – | inactive |
| COc1ccc2c(c1OC)C(=O)O[C@H]2[C@@H]1c2cc3c(cc2CCN1C)OCO3 | inactive | inactive | inactive | – | – | – | – | – | – | – | – | inactive | – | inactive | inactive | inactive | – | inactive | inactive | inactive |
| CCCCCCCCCC(=O)O[C@H]1CC[C@H]2[C@@H]3CCC4=CC(=O)CC[C@@H]4[C@H]3CC[C@]12C | inactive | inactive | inactive | inactive | inactive | inactive | inactive | inactive | inactive | inactive | – | inactive | inactive | inactive | inactive | inactive | – | inactive | inactive | inactive |
| O=C(O)CCCc1ccc(N(CCCl)CCCl)cc1 | inactive | inactive | inactive | inactive | inactive | inactive | inactive | – | inactive | inactive | inactive | inactive | inactive | inactive | inactive | inactive | inactive | inactive | inactive | inactive |
| COc1c2c(cc3c1OCO3)CCN(C)C2 | inactive | – | inactive | inactive | inactive | inactive | inactive | inactive | inactive | inactive | inactive | inactive | inactive | inactive | inactive | inactive | inactive | inactive | inactive | inactive |
| O=P1(N(CCCl)CCCl)NCCCO1 (configuration not stated) | inactive | inactive | inactive | inactive | inactive | inactive | inactive | inactive | inactive | – | inactive | inactive | inactive | inactive | inactive | inactive | inactive | inactive | inactive | inactive |
| O=C1c2ccccc2C(=O)c2ccccc21 | inactive | inactive | inactive | inactive | inactive | inactive | inactive | inactive | inactive | inactive | – | inactive | 10 µM (active) | inactive | inactive | – | inactive | inactive | inactive | – |
| CN1C(=O)C(O)N=C(c2ccccc2)c2cc(Cl)ccc21 (configuration not stated) | inactive | inactive | – | inactive | inactive | inactive | inactive | inactive | inactive | inactive | inactive | inactive | inactive | – | inactive | inactive | inactive | inactive | inactive | inactive |
| CC(C)(C)NCC(O)c1ccccc1Cl (configuration not stated) | – | inactive | – | – | 8.91 µM (active) | – | – | inactive | – | inactive | – | inactive | inactive | – | inactive | inactive | inactive | inactive | 13.5 µM (active) | inactive |
| O=C1c2ccccc2C(=O)C1C(=O)C(c1ccccc1)c1ccccc1 | inactive | inactive | inactive | inactive | inactive | inactive | inactive | inactive | inactive | inactive | – | inactive | inactive | inactive | inactive | inactive | inactive | inactive | inactive | inactive |
| CCCCCCC(=O)CCCCCC/C=C/C[C@@H](O)[C@H](O)[C@@](N)(CO)C(=O)O | inactive | inactive | inactive | inactive | inactive | inactive | inactive | – | inactive | inactive | inactive | inactive | inactive | inactive | inactive | inactive | inactive | inactive | inactive | inactive |
